Data on 19 compounds can be found in PubChem BioAssay (Tox21).

Assay [1] in a line: qHTS assay to identify small molecule antagonists of the thyroid receptor (TR) signaling pathway (AID 743065). Note: series mostly up to about 70 µM; nearly all actives have a fitted effect of over 55% in size. An outline of the steps:
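GH3.TRE-Luc rat pituitary cells carrying two TR response elements driving luciferase were plated for 4 h, given compound plus 1 nM T3 (final), and incubated 23.5 h at 37 C. ONE-Glo luminescence measured reporter inhibition; CellTiter-Fluor fluorescence tracked cytotoxicity.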
(In general: In qHTS, concentration-response curves come from the screen itself.)

Assay [2] concerns thyroid hormone receptor (rat, GH3 cells). Nature of the assay: qHTS assay to identify small molecule agonists of the thyroid receptor (TR) signaling pathway (AID 743066; calls by dose curve).
A short description of assay [3]: qHTS assay to identify small molecule antagonists of the estrogen receptor alpha (ER-alpha) signaling pathway - cell viability counter screen (AID 743074; calls by dose curve; note: nearly all actives have a fitted effect of over 45% in size).
For assay [4], the target named is Estrogen receptor (Homo sapiens) (UniProt P03372). Nature of the assay: qHTS assay to identify small molecule agonists of the estrogen receptor alpha (ER-alpha) signaling pathway (AID 743075; calls by dose curve).
For assay [5] the target is unchanged. Nature of the assay: qHTS assay to identify small molecule agonists of the estrogen receptor alpha (ER-alpha) signaling pathway using the BG1 cell line (AID 743079). Note: nearly all actives have a fitted effect of over 20% in size. Note: potency is the fitted concentration of half-maximal effect.
Assay [6] is described as follows: qHTS assay to identify small molecule antagonists of the estrogen receptor alpha (ER-alpha) signaling pathway using the BG1 cell line - cell viability counter screen (AID 743081).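 Note: compound given together with 17beta-estradiol as the ER stimulus; series mostly up to about 70 µM; nearly all actives have a fitted effect of over 45% in size.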
The next assay has as its target Aromatase (Homo sapiens) (UniProt P11511). The assay can be described thus: qHTS assay to identify aromatase inhibitors (AID 743083). Note: series mostly up to about 70 µM; nearly all actives have a fitted effect of over 55% in size.
Assay [7] in a line: qHTS assay to identify aromatase inhibitors - cell viability counter screen (AID 743084).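 Note: cells stimulated with testosterone during compound exposure; nearly all actives have a fitted effect of over 55% in size.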 Note: potency is the fitted concentration of half-maximal effect.
Assay [8] deals with Aryl hydrocarbon receptor (Homo sapiens) (UniProt P35869). Nature of the assay: qHTS assay to identify small molecule that activate the aryl hydrocarbon receptor (AhR) signaling pathway (AID 743085).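 For activation: HG2L7.5c1 human HepG2 liver cells with stably integrated DRE-driven firefly reporter; series mostly up to about 70 µM.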 Note: nearly all actives have a fitted effect of over 15% in size. Note: potency is the fitted concentration of half-maximal effect. An outline of the steps:
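Luminescence (ONE-Glo) from a dioxin-responsive-element luciferase reporter in HG2L7.5c1 HepG2 cells after 24 hr compound exposure at 37C; viability measured by CellTiter-Fluor fluorescence beforehand.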

A short description of assay [9]: qHTS assay to identify small molecule that activate the aryl hydrocarbon receptor (AhR) signaling pathway - cell viability counter screen (AID 743086). Note: nearly all actives have a fitted effect of over 45% in size. Note: potency is the fitted concentration of half-maximal effect. The method in brief: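 HepG2-AhR-luc (HG2L7.5c1) cells, 4000/well, were preincubated 5 h at 37C, exposed to compound in qHTS format for 24 hr at 37C, then given CellTiter-Fluor for 30 min; viability was read as fluorescence in the reporter wells.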

Assay [10] addresses Peroxisome proliferator-activated receptor gamma (Homo sapiens) (UniProt P37231). Nature of the assay: qHTS assay to identify small molecule agonists of the peroxisome proliferator-activated receptor gamma (PPARg) signaling pathway (AID 743094; active = well fitted activation curve with a large enough effect in the signal ratio in the repeat runs, not every such curve was filed as active; the % refers to the signal ratio). The method in brief: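 Compounds dissolved in DMSO were added to PPARg UAS-bla HEK293H cells for 17 h at 37C, and reporter expression was quantified by fluorescence intensity after 1 h with LiveBLAzer B/G FRET substrate.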

Assay [11] has the same target. Nature of the assay: qHTS assay to identify small molecule antagonists of the peroxisome proliferator-activated receptor gamma (PPARg) signaling pathway (AID 743191; calls by dose curve; note: series mostly up to about 63 µM; nearly all actives have a fitted effect of over 30% in size). The method in brief: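 GeneBLAzer PPARg UAS-bla HEK293H cells carrying a UAS-driven beta-lactamase reporter were plated at 3000 cells/well, preincubated 5 h at 37C, then given compound for 17 h at 37C; LiveBLAzer B/G FRET substrate was read after 1 h at room temperature.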

A short description of assay [12]: qHTS assay to identify small molecule antagonists of the peroxisome proliferator-activated receptor gamma (PPARg) signaling pathway - cell viability counter screen (AID 743194). Note: nearly all actives have a fitted effect of over 55% in size. The method in brief: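 PPARg-UAS-bla HEK293H cells were plated, rested 5 h at 37 C, then treated with compounds plus rosiglitazone (50 nM final) for 17 h at 37 C; viability was then read by CellTiter-Glo luminescence after 30 min at room temperature.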

The nature of assay [13]: qHTS assay for small molecule agonists of the antioxidant response element (ARE) signaling pathway (AID 743202; active = well fitted activation curve with a large enough effect in the signal ratio in the repeat runs, not every such curve was filed as active; the % refers to the signal ratio; note: potency is the fitted concentration of half-maximal effect). An outline of the steps: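 Read-out: LiveBLAzer B/G FRET substrate fluorescence after 2 h at room temperature, following 16 h compound treatment at 37 C of HepG2 cells carrying an ARE-driven beta-lactamase reporter.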
Assay [14] in a line: qHTS assay for small molecule agonists of the antioxidant response element (ARE) signaling pathway - cell viability counter screen (AID 743203; calls by dose curve; note: nearly all actives have a fitted effect of over 55% in size). The method in brief:
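Following 16 hrs of compound treatment at 37C, HepG2 cells with an ARE-controlled beta-lactamase gene were lysed with CellTiter-Glo. Luminescence was read after 30 min at room temperature.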

Assay [15] is described as follows: qHTS assay for small molecule activators of the heat shock response signaling pathway - cell viability counter screen (AID 743209). Note: nearly all actives have a fitted effect of over 50% in size. An outline of the steps: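 Readout: CellTiter-Glo luminescence, 30 min at room temperature. System: HSE-bla HeLa cells, 1500/well, plated overnight. Treatment: compounds in DMSO, 5 h at 37 C.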
Assay [16] is described as follows: qHTS assay for small molecule activators of the heat shock response signaling pathway (AID 743210; active = well fitted activation curve with a large enough effect in the signal ratio in the repeat runs, with a control signal flat, not every such curve was filed as active; the % refers to the signal ratio; note: series mostly up to about 63 µM). The method in brief:
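HSE-bla HeLa cells (beta-lactamase reporter under heat shock response elements) were exposed to compounds for 5 h at 37 C, then loaded with LiveBLAzer B/G FRET substrate for 2.5 h at room temperature before fluorescence reading.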

The target of assay [17] is Estrogen receptor (Homo sapiens) (UniProt P03372). Nature of the assay: qHTS assay to identify small molecule antagonists of the estrogen receptor alpha (ER-alpha) signaling pathway (AID 743069; active = well fitted curve in the direction sought with a large enough effect in the signal ratio in the repeat runs, not every such curve was filed as active; the % refers to the signal ratio). The method in brief:
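HEK293 cells stably carrying an ER-alpha-UAS-bla beta-lactamase reporter were pre-cultured overnight in 2% charcoal-stripped FBS medium. Test compounds in DMSO were added together with 17beta-estradiol for 18 hr at 37C. Read-out was fluorescence after 2 hr with LiveBLAzer B/G FRET substrate at room temperature.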

Assay [18] is described as follows: qHTS assay to identify small molecule antagonists of the estrogen receptor alpha (ER-alpha) signaling pathway using the BG1 cell line (AID 743080; calls by dose curve;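 note: BG1 cells stimulated with 17beta-estradiol alongside compound; series mostly up to about 70 µM; nearly all actives have a fitted effect of over 25% in size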). An outline of the steps:
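BG1-Luc-4E2 cells (endogenous full-length ER-alpha, stable 4×ERE-luciferase) were starved 5 days in phenol-red-free medium with 10% charcoal-stripped FBS, plated 24 h, then given compound plus 17beta-estradiol for 21.5 h at 37 C; ONE-Glo luminescence read after 30 min.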

Results filed as inconclusive are left out. Unmarked numbers belong to inactive results. The source made the active and inactive calls. Unless noted, calls come from the whole dose curve; as a rule, active = well fitted curve in the direction sought with a large enough effect in the repeat runs; inconclusive = weak or mixed curves; inactive = no such curve, though single readings can be large; an effect the other way counts as inactive or inconclusive.

Estrogen receptor (Homo sapiens), sequence (P03372 whole entry, looked up): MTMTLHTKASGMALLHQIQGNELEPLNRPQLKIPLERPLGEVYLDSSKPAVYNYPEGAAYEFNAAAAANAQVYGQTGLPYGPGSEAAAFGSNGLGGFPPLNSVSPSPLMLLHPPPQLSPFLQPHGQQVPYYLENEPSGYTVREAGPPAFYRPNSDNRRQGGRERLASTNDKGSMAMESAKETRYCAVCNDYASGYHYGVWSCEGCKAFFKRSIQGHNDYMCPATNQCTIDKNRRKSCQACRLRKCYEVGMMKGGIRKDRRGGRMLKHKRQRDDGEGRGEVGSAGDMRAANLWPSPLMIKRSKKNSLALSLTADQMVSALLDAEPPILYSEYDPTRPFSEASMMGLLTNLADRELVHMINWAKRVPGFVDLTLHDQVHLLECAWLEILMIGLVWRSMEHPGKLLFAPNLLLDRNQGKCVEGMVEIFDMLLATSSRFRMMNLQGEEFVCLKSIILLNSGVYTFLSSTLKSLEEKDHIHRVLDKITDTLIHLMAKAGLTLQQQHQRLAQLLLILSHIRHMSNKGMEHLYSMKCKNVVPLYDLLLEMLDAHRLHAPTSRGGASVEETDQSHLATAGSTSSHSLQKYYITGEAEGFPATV
Aryl hydrocarbon receptor (Homo sapiens), sequence (P35869 whole entry, looked up): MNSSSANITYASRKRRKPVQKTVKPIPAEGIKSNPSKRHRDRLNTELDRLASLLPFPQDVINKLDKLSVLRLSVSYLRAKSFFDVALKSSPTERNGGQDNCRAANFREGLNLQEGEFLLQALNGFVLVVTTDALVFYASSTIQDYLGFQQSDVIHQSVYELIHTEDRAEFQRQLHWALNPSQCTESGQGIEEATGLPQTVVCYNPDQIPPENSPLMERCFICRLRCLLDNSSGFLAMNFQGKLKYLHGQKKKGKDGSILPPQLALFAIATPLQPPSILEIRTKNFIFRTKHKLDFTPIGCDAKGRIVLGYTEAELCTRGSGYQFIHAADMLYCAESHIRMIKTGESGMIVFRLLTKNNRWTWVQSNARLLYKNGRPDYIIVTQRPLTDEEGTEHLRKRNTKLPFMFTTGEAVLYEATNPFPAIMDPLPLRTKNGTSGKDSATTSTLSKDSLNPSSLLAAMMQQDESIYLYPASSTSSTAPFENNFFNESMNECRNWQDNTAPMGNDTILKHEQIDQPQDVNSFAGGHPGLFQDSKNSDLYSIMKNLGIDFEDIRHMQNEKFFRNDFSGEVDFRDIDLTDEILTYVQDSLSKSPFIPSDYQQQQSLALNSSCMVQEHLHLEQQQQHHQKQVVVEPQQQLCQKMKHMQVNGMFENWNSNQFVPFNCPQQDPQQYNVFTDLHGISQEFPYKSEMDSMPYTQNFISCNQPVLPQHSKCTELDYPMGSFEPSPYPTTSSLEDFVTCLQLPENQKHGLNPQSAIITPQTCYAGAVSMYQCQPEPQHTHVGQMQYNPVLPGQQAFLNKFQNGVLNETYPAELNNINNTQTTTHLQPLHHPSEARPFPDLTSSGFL
Aromatase (Homo sapiens), sequence (P11511 whole entry, looked up): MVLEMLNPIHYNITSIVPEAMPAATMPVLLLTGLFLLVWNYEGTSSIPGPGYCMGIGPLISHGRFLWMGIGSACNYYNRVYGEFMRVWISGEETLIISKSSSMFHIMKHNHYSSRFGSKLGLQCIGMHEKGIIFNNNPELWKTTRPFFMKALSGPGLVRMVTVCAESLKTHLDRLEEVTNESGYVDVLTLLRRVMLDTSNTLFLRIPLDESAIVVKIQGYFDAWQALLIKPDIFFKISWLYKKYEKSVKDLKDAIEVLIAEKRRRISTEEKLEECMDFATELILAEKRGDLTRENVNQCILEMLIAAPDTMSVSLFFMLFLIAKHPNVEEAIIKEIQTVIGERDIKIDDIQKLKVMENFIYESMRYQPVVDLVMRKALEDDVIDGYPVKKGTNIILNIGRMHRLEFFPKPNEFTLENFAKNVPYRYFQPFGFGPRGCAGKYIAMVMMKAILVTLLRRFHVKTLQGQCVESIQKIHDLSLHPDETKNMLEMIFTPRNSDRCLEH
Peroxisome proliferator-activated receptor gamma (Homo sapiens), sequence (P37231 whole entry, looked up): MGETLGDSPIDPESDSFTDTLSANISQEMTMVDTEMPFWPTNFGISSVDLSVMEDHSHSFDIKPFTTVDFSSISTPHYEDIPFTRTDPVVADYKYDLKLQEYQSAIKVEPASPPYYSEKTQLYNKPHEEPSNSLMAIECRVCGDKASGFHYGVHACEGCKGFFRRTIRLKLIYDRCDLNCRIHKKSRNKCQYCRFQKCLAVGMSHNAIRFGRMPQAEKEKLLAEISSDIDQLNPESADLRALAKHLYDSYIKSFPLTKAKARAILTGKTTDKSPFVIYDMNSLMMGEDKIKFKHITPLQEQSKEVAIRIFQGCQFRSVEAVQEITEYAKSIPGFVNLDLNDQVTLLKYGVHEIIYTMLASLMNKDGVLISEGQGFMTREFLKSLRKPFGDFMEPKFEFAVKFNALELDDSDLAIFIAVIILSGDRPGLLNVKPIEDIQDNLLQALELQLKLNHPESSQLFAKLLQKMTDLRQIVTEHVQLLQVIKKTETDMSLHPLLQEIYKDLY

In the case of `Cc1cc2cc3c(C)cc(=O)oc3c(C)c2o1`, the Potency entry (in [1]; in [5]; in the assay with Aromatase (Homo sapiens); in [7]; in assay [8]; in [9]) was “inactive” each time. The Potency result in [11] and in [13] was “inactive” in each case. In addition, the compound was classed as inactive in assay [2], in assay [3], in assay [4], in assay [6], in assay [10] and in [12]. Moreover, the result in assay [14], in assay [15] and in [16] was inactive.

Consider `C=C(C)C(=O)OCCN(CC)CC`, for which the Potency result (in assay [1]; in the assay with Aromatase (Homo sapiens); in assay [7]; in assay [8]; in [9]; in assay [13]) was “inactive” each time. Also, the outcome in [2], in assay [3], in assay [6], in assay [10] and in [14] was inactive.

For the compound `Nc1ccc([N+](=O)[O-])c(N)c1`, the Potency entry (in assay [1]; in assay [18]; with Aromatase (Homo sapiens); in assay [8]; in assay [11]; in [13]) was “inactive” in each case. The compound was called inactive in [2], in assay [17], in assay [4], in [10], in assay [15] and in [16]. Besides, the Potency in [7] and in assay [9] was 33.5 µM (active) each time.

On to `COc1cc(N)ccc1C`, for which the Potency result in assay [1] and in assay [9] was “inactive” each time. In addition, the outcome in assay [2], in [3], in assay [6], in assay [14], in assay [15] and in assay [16] was inactive.

Turning to `CC(COC(C)(C)C)OCCCO` (stereo not drawn), the Potency result (in [1]; with Aromatase (Homo sapiens); in assay [7]; in [8]; in [9]; in assay [11]) was “inactive” throughout. In assay [13], the Potency result is “inactive”. Besides, the compound was classed as inactive in assay [3], in assay [6], in [10], in assay [12], in [14] and in assay [15]. The result in assay [16] was inactive.

For `CC(C)CC(=O)O`, the compound was classed as inactive in assay [17], in assay [3], in assay [4], in assay [6], in assay [10] and in assay [14]. Further, the compound was called inactive in assay [15] and in assay [16]. Moreover, the Potency entry (in assay [5]; in assay [18]; with Aromatase (Homo sapiens); in assay [7]) was “inactive” in each case.

In the case of `Oc1ccccc1-c1nnco1`, the call in [12], in assay [14], in assay [15] and in assay [16] was inactive. Moreover, in assay [13], the Potency entry was “inactive”.

With `C[C@@H]1O[C@@H](O[C@@H]2[C@@H](O)[C@H](OCCc3ccc(O)c(O)c3)O[C@H](CO[C@@H]3O[C@H](CO)[C@@H](O)[C@H](O)[C@H]3O)[C@H]2OC(=O)/C=C/c2ccc(O)c(O)c2)[C@H](O)[C@H](O)[C@H]1O`, the Potency result (in assay [1]; with Aromatase (Homo sapiens); in [7]; in [9]; in assay [11]) was “inactive” in each case. In addition, the result in assay [2], in assay [3], in assay [10], in [12], in assay [14] and in assay [15] was inactive. Also, the compound was called inactive in [16].

`C[C@H](CCC(=O)O)[C@H]1CC[C@H]2[C@@H]3C(=O)C[C@@H]4CC(=O)CC[C@]4(C)[C@H]3CC(=O)[C@]12C`: the result in assay [2], in assay [17], in [3], in assay [4], in assay [6] and in assay [10] was inactive. The outcome in [15] and in assay [16] was inactive. Moreover, the Potency entry (in [5]; in [18]; in the assay with Aromatase (Homo sapiens); in assay [7]; in assay [8]; in assay [9]) was “inactive” each time. Moreover, the Potency entry in assay [11] and in assay [13] was “inactive” in each case.

For `CCCN1C[C@H](CSC)C[C@@H]2c3cccc4[nH]cc(c34)C[C@H]21`, the result in assay [2], in [17], in assay [3], in [4], in assay [6] and in assay [12] was inactive. The outcome in [15] and in assay [16] was inactive. Further, the Potency entry (in the assay with Aromatase (Homo sapiens); in assay [7]; in assay [8]; in assay [9]; in assay [11]; in [13]) was “inactive” each time.

For the compound `Cc1ccccc1OCC(O)CO` (stereo not drawn), the Potency result (in assay [1]; in the assay with Aromatase (Homo sapiens); in [7]; in assay [8]; in assay [9]; in assay [11]) was “inactive” each time. Further, the Potency entry in assay [13] is “inactive”. The result in assay [2], in [6], in assay [10], in assay [12], in assay [14] and in assay [15] was inactive. In [16], the outcome was inactive.

Turning to `Cc1ccc(S(=O)(=O)O)c(C)c1`, the outcome in [17], in assay [3], in assay [4], in assay [6], in assay [10] and in [12] was inactive. Further, the outcome in assay [14], in [15] and in assay [16] was inactive. The Potency result (in [5]; in assay [18]; with Aromatase (Homo sapiens); in [7]; in [11]; in assay [13]) was “inactive” each time.

As to `Cc1ccccc1C(=O)Nc1ccc(C(=O)N2CCCC(N(C)C)c3ccccc32)cc1` (stereo not drawn), the compound was classed as inactive in assay [12], in assay [15] and in assay [16].

Take `CCCCOC(=O)c1ccccc1`: the compound was called inactive in assay [17], in [3], in assay [4], in assay [6], in assay [10] and in assay [14]. Besides, the result in assay [15] was inactive. Moreover, in [5], the Potency is 34.4 µM (active). Besides, the Potency result (in assay [18]; with Aromatase (Homo sapiens); in assay [7]; in assay [9]; in assay [11]; in [13]) was “inactive” in each case.

For `NS(=O)(=O)c1cc2c(cc1Cl)CN(C1CCCCC1)C2=O`, the Potency entry in assay [11] and in assay [13] was “inactive” each time. In addition, the outcome in assay [12], in assay [14], in assay [15] and in assay [16] was inactive.

As for `O=C1CC(c2ccc(Cl)cc2)CC(=O)N1`, the Potency result in [11] and in [13] was “inactive” in each case. Also, the call in assay [12], in [14], in assay [15] and in [16] was inactive.

On to `COc1cc2c(cc1OC)C(=O)CC2`, for which the Potency result in assay [11] and in assay [13] was “inactive” throughout. In addition, the outcome in assay [12], in assay [14], in [15] and in [16] was inactive.

`CC(C)OC(=O)CCCCC(=O)OC(C)C`: the compound was classed as inactive in [2], in [3], in assay [4], in [6], in assay [10] and in [12]. The compound was classed as inactive in assay [14], in [15] and in [16]. The Potency result in assay [5], in [18], in assay [7] and in assay [9] was “inactive” each time. Also, the Potency in assay [8] was 54.6 µM (active); in [13], 30.7 µM (active).

Regarding `CCCCNC1CC(C)(C)NC(C)(C)C1`, the call in assay [2], in assay [17], in [3], in [4], in assay [10] and in [14] was inactive. Besides, the result in [15] and in assay [16] was inactive. For the same compound, the Potency entry (in assay [5]; in assay [18]; with Aromatase (Homo sapiens); in assay [7]; in assay [8]; in assay [9]) was “inactive” each time. Moreover, the Potency result in assay [11] and in assay [13] was “inactive” in each case.
